From PubChem
AmpC inh detg: inhibitors of E. coli AmpC beta-lactamase with detergent; P00811; AmpC hydrolysis of nitrocefin, absorbance 480 nm, 0.01% Triton; Potency, µM (titrated, usually from 114 µM), for inactives: at the highest dose activity change, negative = inhibition, hits mostly inhibitors; AID 485294; 0.041% of 370,000 active;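 note: potency is the fitted concentration of half-maximal effect; 0% = no-compound wells and -100% = no-enzyme wells; nearly all actives have a fitted effect of over 25% in size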
Target sequence (P00811 whole entry, looked up): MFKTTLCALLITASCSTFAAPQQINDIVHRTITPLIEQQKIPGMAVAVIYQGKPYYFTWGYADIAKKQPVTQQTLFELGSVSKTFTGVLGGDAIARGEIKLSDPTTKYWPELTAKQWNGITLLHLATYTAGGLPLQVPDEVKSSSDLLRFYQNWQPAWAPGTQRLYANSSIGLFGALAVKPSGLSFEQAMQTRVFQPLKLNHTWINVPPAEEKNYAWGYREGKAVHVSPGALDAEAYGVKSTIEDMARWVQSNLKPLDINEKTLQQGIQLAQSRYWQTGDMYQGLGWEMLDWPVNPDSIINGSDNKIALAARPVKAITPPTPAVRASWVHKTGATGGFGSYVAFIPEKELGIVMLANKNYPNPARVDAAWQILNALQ
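AmpC (5.3 nM in the dispensed reagent) in 20 mM phosphate pH 7.0 with 0.01% (detergent screen) or 0.0001% Triton X-100 was preincubated with compounds for 15 min at room temperature. Nitrocefin was then added from an 800 uM solution, and hydrolysis was followed at 480 nm.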
NS1 function inh: influenza NS1 inhibition | Potency, µM (series often up to 46.1 µM), for the others: top-dose activity, positive = more growth | 0.4% of 270,000 active | AID 2326; calls by dose curve; note: potency is the fitted concentration of half-maximal effect; actives are rising curves; nearly all actives have a fitted effect of over 50% in size
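Read-out: OD600 growth recovery of NS1-expressing budding yeast. Cells grown overnight at 30C in -URA glucose medium, washed, resuspended and diluted 1:100 in 2% galactose assay medium, pH 6.0. Same strain lacking NS1 served as positive control.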
AmpC no deterg: inhibitors of E. coli AmpC beta-lactamase without detergent | P00811 | AmpC nitrocefin hydrolysis, absorbance 480 nm, 0.0001% Triton | Potency, µM (highest dose often 57.1 µM), without a hit: at the top dose activity change, negative = inhibition, most hits filed as inhibitors | 0.52% of 330,000 active | AID 485341;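 note: potency is the fitted concentration of half-maximal effect; plate controls were no compound for no effect and no enzyme for full effect; nearly all actives have a fitted effect of over 20% in size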
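20 mM phosphate pH 7.0 + 0.01% (detergent screen) or 0.0001% Triton X-100; 5.3 nM AmpC reagent; cpd preinc 15 min RT; nitrocefin (800 uM stock) to start; A480 q20 s × 4 min; Activity was normalised to no-enzyme and no-compound control wells.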
Shiga toxin inh: Shiga toxin inhibition; Vero cells, Shiga toxin protein synthesis inhibition reporter; inhibition, % at 38.7 µM; 9.2% of 290,000 active; AID 2315; in the data active = inhibition mostly above about 28%, no sharp cut-off; inactive = mostly below about 43%; note: 0% is about no effect
CHX counter: counter-screen hit for Shiga toxin inhibitors, cycloheximide; cell reporter, cycloheximide protein synthesis inhibition counterscreen; max response, %; 12% of 300,000 active; in the data active = max response mostly above about 13%, no sharp cut-off; inactive = mostly below about 14%; note: read at 38.3 µM for the half of the compounds with a filed dose; 0% is about no effect
The depositor's hits bear a star; ? = inconclusive; nt = no result given; [ ] = another dose, or the depositor's remark. This is one part of a sample in which hits are shown more often than they occur. Unless noted, calls come from the whole dose curve; as a rule, active = well fitted curve in the direction sought with a large enough effect; inconclusive = small, poorly fitted or top-dose-only effect, or another doubt; inactive = no such curve, though single readings can be large; an effect the other way counts as inactive or inconclusive.

SMILES	AmpC inh detg	NS1 function inh	AmpC no deterg	Shiga toxin inh	CHX counter
Nc1ccccc1N=Cc1ccc(-c2cccc(Cl)c2)o1	-11%	nt	-33%	76*	29*
COc1ccnc(CSC(N)=Nc2ccc(F)cc2)c1	-2%	4%	-19%	66*	31*
CC(=O)c1c(C)[nH]c(C(=O)COC(=O)CCCOc2ccccc2)c1C	1%	nt	-17%	-4	-4
CCOc1ccccc1CNC(=O)C1CCN(S(=O)(=O)c2cccc3nonc23)CC1	-1%	nt	nt	nt	nt
CCCCn1c(O)c(C(C)=NCCc2c[nH]c3ccccc23)c(=O)[nH]c1=O	-2%	-7%	-13%	-3	2
Cc1ccc(C)c(C(=O)CCC(=O)N2CCN(c3ncccn3)CC2)c1	1%	-3%	20%	38*	36*
COc1cccc(/C=N/NC(=O)c2cnccn2)c1	-12%	-8%	-7%	86*	75*
O=C(Cc1ccc(Br)cc1)Nc1nc2ccccc2[nH]1	8%	-10%	-34%	22	14*
COc1cc(C)c(CNc2cccc(C)c2)cc1C	17%	-10%	-25%	6	6
Cc1cccc(C)c1N1CCN(C(=O)Nc2ccc3c(c2)OCCO3)CC1	-7%	1%	60%	56*	45*
O=C(Cc1nc2ccccc2[nH]1)N/N=C/c1ccccc1	-5%	?	-26%	2	3
CCOc1ccccc1NC(=O)CSc1nc2c([nH]c3ccccc32)c(=O)n1-c1ccccc1	7%	nt	nt	nt	nt
Cc1cccc(C)c1OCC(=O)N/N=C/c1cccn1C	1%	17%	-26%	13	1
Cc1nc2cc(NC(=O)NCc3ccco3)ccc2n1C	-4%	0%	-9%	85*	41*
N#C/C(=C(\O)c1cc(Cl)sc1Cl)c1nc2ccccc2[nH]1	?	11%	-36%	-4	-6
COCC(CN1CCN(C2=NS(=O)(=O)c3ccccc32)CC1)OC(=O)c1ccc(OC)cc1 (stereo not drawn)	-3%	-38%	60%	-10	-2
CCC(C)[C@H]1CNCCN1CCc1cccc(F)c1 (stereo partly drawn)	-10%	nt	2%	nt	nt
Cc1ccc(NC(=O)NCc2c(-n3cccc3)sc3c2CCCC3)c(Cl)c1	-3%	nt	nt	nt	nt
COc1ccc(NC(=O)c2cnc(N3CCCCC3)c3ccccc23)cc1Cl	7%	nt	nt	nt	nt
O=C(O)c1ncc(-c2ccccc2)cn1	-16%	-4%	-15%	35	-5
O=C(CCc1nnc(CCCc2ccccc2)o1)NCCc1ccco1	3%	-2%	41%	74*	43*
Cc1[nH]c2ccccc2c1/C=N/NC(=O)CCC(=O)NCc1ccccc1	5%	2%	-13%	-3	1
CN(CCC#N)C(=O)COC(=O)c1cccnc1Nc1ccccc1F	-14%	nt	-1%[11.4 µM]	21	16*
COC(=O)c1cccc(/C=N/NC(N)=S)c1O	2%	-3%	-14%	26	27*
O=C(Nc1nc2cc3c(cc2s1)OCO3)c1ccco1	-1%	-7%	-17%	86*	49*
SMILES	AmpC inh detg	NS1 function inh	AmpC no deterg	Shiga toxin inh	CHX counter
O=C(N/N=C/c1ccco1)c1cc(C2CC2)[nH]n1	-11%	3%	-18%	118*	35*
COc1ccccc1OCc1csc(NC(=O)c2ccco2)n1	-6%	-32%	-22%	98*	53*
CCOc1ccccc1NC(=O)NCc1noc2ccc(C)cc12	3%	nt	nt	nt	nt
O=C(COc1ccccc1-c1nc(-c2ccccc2)no1)Nc1ccc([N+](=O)[O-])cc1	-12%	nt	nt	nt	nt
O=C(COc1ccc(Br)cc1)NCCO	-2%	12%	-8%	4	1
Cc1cccc(NC(=O)c2cc3cc([N+](=O)[O-])ccc3s2)n1	3%	nt	-22%	56	19*
Fc1ccc(Nc2nc(SCc3cccc(Cl)c3)nc3ccccc23)cc1	-2%	nt	nt	nt	nt
CCOC(=O)N1CCN(S(=O)(=O)/C=C/c2ccccc2)CC1	-11%	-15%	0%	-9	-3
COc1ccc(C(=O)Nc2ccc3c(c2)OCCO3)cc1	-4%	-7%	-23%	9	15*
COc1cccc(NC(=O)n2ncc3c(C)cccc32)c1	-11%	4%	-23%	54*	32*
CCCCCCc1cc2cc(-c3nnc(-c4cccc(Cl)c4)o3)c(=O)oc2cc1O	1%	nt	nt	nt	nt
C/C(N)=C(/C#N)C(=O)COC(=O)c1cc2c(s1)CCCC2	3%	-3%	-9%	60*	35*
